# Results: PubChem BioAssay
# The source made the active and inactive calls. Unless noted, the rule behind the calls is not given here.
# Assays:
# [1] = HepG2 liver cancer cell viability effects, profiling panel, resazurin fluorescence, 24 h, PK04 Diversity Set (AID 1172); details: higher = more signal
# [2] = basal S. cerevisiae growth modulation, no modifier, primary screen, OD600, strain BY4716, 24 h, basal condition (AID 1173); details: OD600, 24 h, higher = more signal, called active from +8 up or from −8 down
# [3] = MM1S myeloma cell viability, profiling panel, resazurin fluorescence, basal, 24 h, PK04 Diversity Set (AID 1174); details: higher = more signal, called active from +8 up or from −8 down;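 note: MM1S multiple myeloma cell line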
# [4] = biological target: Dihydroorotate dehydrogenase (quinone), mitochondrial (Plasmodium falciparum (isolate 3D7)) (UniProt Q08210); experiment: PfDHODH enzyme inhibitors, primary screen, biochemical, C-terminal His tag, absorbance 600 nm (AID 1175); details: DCIP absorbance 600 nm, higher = more signal, called active from +8 up or from −8 down;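 note: recombinant parasite enzyme with a five histidine tag at its C terminus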
# Chain of Dihydroorotate dehydrogenase (quinone), mitochondrial (Plasmodium falciparum (isolate 3D7)) (Q08210 whole entry, looked up): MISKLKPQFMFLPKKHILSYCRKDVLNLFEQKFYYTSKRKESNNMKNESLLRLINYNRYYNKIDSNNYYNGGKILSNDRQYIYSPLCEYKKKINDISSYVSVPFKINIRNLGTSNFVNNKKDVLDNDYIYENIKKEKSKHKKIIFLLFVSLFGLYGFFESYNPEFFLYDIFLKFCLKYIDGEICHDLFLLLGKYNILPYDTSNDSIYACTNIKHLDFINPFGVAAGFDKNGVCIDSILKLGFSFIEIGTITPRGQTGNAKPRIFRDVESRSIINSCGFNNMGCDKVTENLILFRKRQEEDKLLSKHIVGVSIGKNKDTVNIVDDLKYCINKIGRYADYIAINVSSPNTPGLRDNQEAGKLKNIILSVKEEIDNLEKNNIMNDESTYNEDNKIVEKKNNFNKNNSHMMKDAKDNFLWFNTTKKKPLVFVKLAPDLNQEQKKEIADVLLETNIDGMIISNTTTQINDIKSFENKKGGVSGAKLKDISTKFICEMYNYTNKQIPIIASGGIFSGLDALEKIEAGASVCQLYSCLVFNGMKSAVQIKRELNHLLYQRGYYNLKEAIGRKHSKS
# [5] = P. aeruginosa biofilm formation inhibitors, primary screen, strain PAO1, LB-PBS medium, absorbance 600 nm (AID 1176); details: P. aeruginosa PAO1 growth/biofilm, A600, 12 h; higher = more signal
# [6] = S. cerevisiae RM11-1a growth modifiers, primary screen, strain RM11-1a, OD600, basal, 24 h (AID 1177); details: OD600, 24 h, higher = more signal, called active from +8 up or from −8 down;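 note: cultures grown under basal conditions with no added stressor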
# [7] = E. coli acrAB mutant growth effects, primary screen, E. coli filamentation inducers, strain DRC39, OD650, 24 h (AID 1178); details: higher = more signal, called active from +8 up or from −8 down;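 note: growth measured as culture turbidity by optical density at 650 nm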
# [8] = E. coli acrAB mutant growth effects, primary screen, E. coli filamentation inducers, strain DRC39, OD650, 48 h (AID 1179);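 note: screen aims at cell division blockers that make cells filament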; details: E. coli DRC39 delta-acrAB growth, higher = more signal, called active from +8 up or from −8 down
# [9] = RPMI8226 myeloma cell viability, profiling panel, resazurin fluorescence, basal, 24 h, PK04 Diversity Set (AID 1180); details: higher = more signal;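 note: RPMI8826 multiple myeloma cell line at 5000 cells per well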
# [10] = biological target: E3 ubiquitin-protein ligase XIAP (Homo sapiens) (UniProt P98170); experiment: XIAP binders, primary screen, biophysical, small-molecule microarray, fluorescence 635 nm (AID 1181); details: small-molecule microarray binding, higher = more signal;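 note: score merges 667 nm emission and signal to noise over triplicate slides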
# Chain of E3 ubiquitin-protein ligase XIAP (Homo sapiens) (P98170 whole entry, looked up): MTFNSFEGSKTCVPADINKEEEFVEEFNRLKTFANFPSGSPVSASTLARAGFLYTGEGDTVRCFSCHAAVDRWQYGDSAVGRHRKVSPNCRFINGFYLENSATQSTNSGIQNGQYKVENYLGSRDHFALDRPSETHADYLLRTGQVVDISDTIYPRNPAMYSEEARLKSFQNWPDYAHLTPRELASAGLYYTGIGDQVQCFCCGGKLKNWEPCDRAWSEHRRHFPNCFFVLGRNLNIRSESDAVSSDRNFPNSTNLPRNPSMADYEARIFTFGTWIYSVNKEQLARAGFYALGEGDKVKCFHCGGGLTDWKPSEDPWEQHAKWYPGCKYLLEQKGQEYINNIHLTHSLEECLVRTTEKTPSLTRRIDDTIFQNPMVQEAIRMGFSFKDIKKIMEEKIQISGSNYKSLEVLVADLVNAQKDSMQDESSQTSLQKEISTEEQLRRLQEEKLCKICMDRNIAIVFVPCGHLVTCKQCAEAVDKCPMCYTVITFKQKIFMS
# [11] = system: XIP peptide (Xip251-270) binding; experiment: small-molecule binders of XIP peptide, primary screen, biochemical, small-molecule microarray, fluorescence 635/667 nm, 0.1 µg/mL protein (AID 1182); details: fluorescent protein binding, 635 nm, higher = more signal, called active from +8 up or from −8 down
# XIP peptide (Xip251-270) = experiment: small-molecule binders of XIP peptide, primary screen, biochemical, small-molecule microarray, fluorescence 635/667 nm, 0.5 µg/mL protein (AID 1183); details: small-molecule microarray binding, fluorescence 635 nm; higher = more signal
# [12] = Plasmodium falciparum growth inhibition, primary screen, strain 3D7, DAPI fluorescence, 100 nL (AID 1184);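 note: parasites grown inside human red blood cells in medium with human serum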; details: P. falciparum 3D7 growth, 3 d, higher = more signal
# [13] = biological target: Homeobox protein Hox-A13 (Mus musculus) (UniProt Q62424); experiment: inhibitors of HoxA13-DNA binding, primary screen, biochemical, fluorescence polarization, labeled oligonucleotide (AID 1185); details: 15 min, higher = more signal, called active from +8 up or from −8 down
# Chain of Homeobox protein Hox-A13 (Mus musculus) (Q62424 whole entry, looked up): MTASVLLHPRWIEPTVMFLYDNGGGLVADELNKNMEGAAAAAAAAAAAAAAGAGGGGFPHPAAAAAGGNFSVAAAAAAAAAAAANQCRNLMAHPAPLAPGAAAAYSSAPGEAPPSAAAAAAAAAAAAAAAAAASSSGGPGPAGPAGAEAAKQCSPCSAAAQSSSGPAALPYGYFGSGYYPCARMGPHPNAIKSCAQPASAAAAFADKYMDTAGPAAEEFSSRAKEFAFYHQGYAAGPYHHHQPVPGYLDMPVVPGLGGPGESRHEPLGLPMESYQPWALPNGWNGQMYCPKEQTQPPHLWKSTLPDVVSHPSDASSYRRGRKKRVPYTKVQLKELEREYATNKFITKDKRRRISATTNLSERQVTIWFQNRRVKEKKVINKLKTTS
# [14] = inhibitors of hydroxyurea-induced Chk1 phosphorylation, primary screen, imaging, HeLa, phospho-Chk1 antibody, percent positive cells (AID 1186); details: hydroxyurea-induced phospho-Chk1 immunofluorescence imaging, higher = more signal
# [15] = inhibitors of hydroxyurea-induced Chk1 phosphorylation, primary screen, imaging, HeLa, phospho-Chk1 nuclear intensity (AID 1187); details: hydroxyurea-induced phospho-Chk1 immunofluorescence imaging, higher = more signal
Structure (SMILES),z-score [1],z-score [2],z-score [3],composite z-score [4],z-score [5],z-score [6],z-score [7],z-score [8],z-score [9],composite z-score [10],composite z-score [11],composite z-score (XIP peptide (Xip251-270)),z-score [12],z-score [13],z-score [14],z-score [15]
[N-]=[N+]=Nc1ccccc1[C@@H]1OC(c2ccc(OCCCO)cc2)=N[C@]1(Cc1ccccc1)C(=O)N1CCCCC1,-0.819,-0.592 (inactive),-3.26 (inactive),-0.128 (inactive),0.109 (inactive),1.08 (inactive),0.241 (inactive),0.174 (inactive),-3.5,0.0512,3.82 (inactive),0.806,-2.38,-4.3 (inactive),-0.23 (inactive),-0.606 (inactive)
CCCCC(CC)C(O)C1C=CC2C(=O)N(C)C(=O)C2N1Nc1ccccc1 (stereo not given),-0.339,-0.027 (inactive),-0.916 (inactive),-0.206 (inactive),0.723 (inactive),0.468 (inactive),-0.861 (inactive),-0.389 (inactive),-0.97,0.0297,-0.12 (inactive),0.298,0.537,-4.08 (inactive),0.168 (inactive),-0.174 (inactive)
COC(=O)[C@@]1(Cc2ccccc2)[C@H]2c3cc(C(=O)N4CCCC4)n(CCc4ccccn4)c3C[C@H]2CN1C(=O)c1ccccc1,0.281,1.3 (inactive),-0.454 (inactive),-0.105 (inactive),-0.126 (inactive),0.23 (inactive),-0.413 (inactive),-0.906 (inactive),0.157,0.293,1.44 (inactive),0.663,-1.25,-5.78 (inactive),0.249 (inactive),0.491 (inactive)
Cc1ccc(C(C)CC(O)C2C=CC3C(=O)N(c4ccccc4)C(=O)C3N2Nc2ccccc2)o1 (stereo not given),-1.38,-2.27 (inactive),-1.01 (inactive),-0.478 (inactive),0.574 (inactive),0.184 (inactive),0.1 (inactive),-0.681 (inactive),-0.738,0.254,0.0436 (inactive),0.518,-0.54,-1.12 (inactive),-0.179 (inactive),-0.508 (inactive)
COc1ccc([Si](C)(C)[C@H]2[C@H](CC(=O)N3CCC[C@H]3CO)O[C@@]3(C(=O)N(Cc4ccc(N5CCOC5=O)cc4)c4ccccc43)[C@@H]2C)cc1,-0.0717,0.686 (inactive),-0.255 (inactive),-2.97 (inactive),0.189 (inactive),1.35 (inactive),0.0286 (inactive),-0.16 (inactive),-0.404,-0.0356,0.214 (inactive),0.719,-0.738,-3.99 (inactive),0.222 (inactive),0.0857 (inactive)
